Test results published in the supplement of paper PMC13380429.

Tested on: Vero E6 infected with SARS-CoV-2
Test: inhibition of SARS-CoV-2 cytopathic effect; higher = more antiviral protection, active = above 15
Details: 48 h

Measured: inhibition of SARS-CoV-2 cytopathic effect

CCN(CC)CC1CCCCN1CC(=O)N1c2ccccc2C(=O)Nc2cccnc21 (stereo not given) [otenzepad]
inactive: 1 nM 2.23% | 8.33 nM 3.08% | 100 nM -0.68% | 833.33 nM 5.55% | 10000 nM 0.04%

NCCNc1ccc(NCCN)c2c1C(=O)c1ccncc1C2=O [pixantrone]
inactive: 1 nM -1.68% | 8.33 nM 0.16% | 100 nM -1.63% | 833.33 nM 1.22% | 10000 nM 1.13%

CN1[C@@H]2CC[C@H]1C[C@@H](OC(=O)c1c[nH]c3ccccc13)C2 [tropisetron]
inactive: 1 nM -1.26% | 8.33 nM -1.1% | 100 nM 1.21% | 833.33 nM 1.27% | 10000 nM -1.17%

O=C(Nc1cc(C(F)(F)F)ccc1O)Nc1cc(C(F)(F)F)ccc1O
inactive: 1 nM -2.23% | 8.33 nM 2.44% | 100 nM 6.17% | 833.33 nM -1.82% | 10000 nM -0.23%

CNC(=O)c1cc(Oc2ccc(NC(=O)Nc3cc(C(C)(C)C)nn3-c3ccc4ncccc4c3)c(F)c2)ccn1 [rebastinib]
inactive: 1 nM -1.46% | 8.33 nM 0.18% | 100 nM 1.77% | 833.33 nM 5.75% | 10000 nM 8.96%

Cc1cnc(-c2cc(N3CCN(C(=O)CCS(C)(=O)=O)CC3)ncc2Cl)c(C)c1
inactive: 1 nM -1.36% | 8.33 nM -0.24% | 100 nM 0.43% | 833.33 nM -2.37% | 10000 nM -0.86%

CN(C)CCCn1cc(C2=C(c3c[nH]c4ccccc34)C(=O)NC2=O)c2ccccc21
inactive: 1 nM 2.56% | 8.33 nM 1.35% | 100 nM 1.36% | 833.33 nM 0.57% | 10000 nM 13.2%

CN(C)C(=O)CCSC(SCCC(=O)O)c1cccc(/C=C/c2ccc3ccc(Cl)cc3n2)c1 (stereo not given)
inactive: 1 nM -1.06% | 8.33 nM -1.39% | 100 nM 3.57% | 833.33 nM 1.55% | 10000 nM 5.11%

COc1ccc(-n2nc(CCC(=O)N(C)O)cc2-c2ccc(Cl)cc2)cc1 [tepoxalin]
inactive: 1 nM 0.7% | 8.33 nM -1.58% | 100 nM 0.1% | 833.33 nM 1.81% | 10000 nM -0.4%

O=C1S/C(=C\c2ccc(OCc3cccc(B(O)O)c3)cc2)C(=O)N1Cc1ccc(F)cc1
inactive: 1 nM -1.35% | 8.33 nM 1.46% | 100 nM 0.45% | 833.33 nM 3.95% | 10000 nM -1.14%

O=C(NC1CCNCC1)c1n[nH]cc1NC(=O)c1c(Cl)cccc1Cl
inactive: 1 nM -0.55% | 8.33 nM -2.6% | 100 nM -1.5% | 833.33 nM -1.53% | 10000 nM 2.5%

CC[C@H](CO)Nc1nc(NCc2ccccc2)c2ncn(C(C)C)c2n1 [roscovitine]
inactive: 1 nM 1.02% | 8.33 nM 2.46% | 100 nM -0.4% | 833.33 nM -1.46% | 10000 nM -0.57%

CCCCS(=O)(=O)N[C@@H](Cc1ccc(OCCCCC2CCNCC2)cc1)C(=O)O [tirofiban]
inactive: 1 nM 1.63% | 8.33 nM 1.13% | 100 nM 0.55% | 833.33 nM 0.26% | 10000 nM 2.44%

O=C(O)/C=C/c1ccc(Cn2ccnc2)cc1 [ozagrel]
inactive: 1 nM 0.02% | 8.33 nM 3.28% | 100 nM 0.19% | 833.33 nM 0.75% | 10000 nM -0.91%

CCOC(=O)[C@]12CC1/C(=N\O)c1ccccc1O2 (stereo not given in full)
inactive: 1 nM 1.49% | 8.33 nM -0.95% | 100 nM -1.19% | 833.33 nM -3.34% | 10000 nM -1.39%

NCCc1c[nH]cn1 [histamine]
inactive: 1 nM -0.66% | 8.33 nM 1.36% | 100 nM 0.17% | 833.33 nM 1.23% | 10000 nM 1%

Sc1ncnc2nc[nH]c12 [mercaptopurine]
inactive: 1 nM -0.65% | 8.33 nM 1.59% | 100 nM 2.14% | 833.33 nM 1.92% | 10000 nM 0.56%

O=C1CS[C@@H](c2ccccc2Cl)c2cc(Cl)ccc2N1 (racemic)
inactive: 1 nM 1.66% | 8.33 nM -2.6% | 100 nM -1.47% | 833.33 nM 5.44% | 10000 nM 7.2%

NC(=O)N1CCC(CC(=O)N2CCC([C@H]3c4ncc(Br)cc4CCc4cc(Cl)cc(Br)c43)CC2)CC1 [lonafarnib]
inactive: 1 nM -0.44% | 8.33 nM 0.33% | 100 nM 1.55% | 833.33 nM 11.2% | 10000 nM 12.3%

CN1CCN(C(=O)C2C(C(=O)O)[C@H]3CC[C@@H]2O3)CC1 (stereo not given in full)
inactive: 1 nM -1.86% | 8.33 nM 0.2% | 100 nM 0.49% | 833.33 nM 0.2% | 10000 nM -0.43%

CC(=O)OC[C@H]1O[C@@H]([S-])[C@H](OC(C)=O)[C@@H](OC(C)=O)[C@@H]1OC(C)=O.CCP(CC)CC.[Au+] [auranofin]
active: 833.33 nM 18.4%
inactive: 1 nM 3.21% | 8.33 nM 4.4% | 100 nM 7.71% | 10000 nM -21.1%
